From PubChem BioAssay (Tox21)
Unmarked numbers belong to inactive results. Calls of active or inactive are those of the source. Calls come from the whole dose curve; as a rule, active = well fitted curve in the direction sought with a large enough effect in the repeat runs; inconclusive = weak or mixed curves; inactive = flat fitted curve, though single readings scatter.

test: qHTS assay to test for compound auto fluorescence at 590 nm (red) in HEK293 cells (AID 720679); details: red autofluorescence 540/590 nm; series mostly up to 91.3 µM; fluorescence, % of fluorescent control: at the top concentration
Procedure, shortened: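 Autofluorescence equivalency to Rose Bengal sodium, 540/590nm, in HEK293 cells exposed overnight to 23 nL compound per well.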
% is set by controls: 0 for no effect and ±100 for the full control effect.

| SMILES | fluorescence, % of fluorescent control | outcome |
| --- | --- | --- |
| COC(C)(C)CCC[C@H](C)C/C=C/C(C)=C/C(=O)OC(C)C | -0.0304% | – |
| O=C1NCN(c2ccccc2)C12CCN(CCCOc1ccc(F)cc1)CC2 | -0.407% [at 46 µM] | – |
| CCC(Cl)CCl (centres undefined) | -0.0329% | – |
| CCCC(=O)Cl | 0.371% | – |
| O=[Se]=O | 0.0034% [at 46 µM] | – |
| CN(N=O)c1ccc([N+](=O)[O-])cc1 | 0.237% | – |
| CC(=O)NC1CCSC1=O (centres undefined) | – | inactive |
| ClP(Cl)(Cl)(Cl)Cl | 0.407% | – |
| O=Cc1ccc2c(c1)OCO2 | -0.0721% | – |
| O=S(=O)(O)C(F)(F)C(F)(F)C(F)(F)C(F)(F)F | -0.464% [at 95.7 µM] | – |
| Oc1ccc(Cl)c(Cl)c1Cl | -0.0764% [at 95.7 µM] | – |
| CNP(=O)(OC)Oc1ccc(C(C)(C)C)cc1Cl (centres undefined) | -0.56% | – |
| CC1C(=O)C[C@]2(C(C)C)C[C@H]12 (some centres undefined) | -0.266% | – |
| COc1nn(CSP(=S)(OC)OC)c(=O)s1 | -0.735% | – |
| CCc1ccc(C(=O)NN(C(=O)c2cc(C)cc(C)c2)C(C)(C)C)cc1 | -0.654% | – |
| CCOP(O)OCC | -0.144% | – |
| CCCC(Cn1cncn1)c1ccc(Cl)cc1Cl (centres undefined) | -0.175% | – |
| O=C(Nc1ccccc1)Nc1cnns1 | -0.0407% | – |
| CC(=O)[C@H]1CC[C@H]2[C@@H]3CC[C@H]4C[C@](C)(O)CC[C@]4(C)[C@H]3CC[C@]12C | 0.108% [at 46 µM] | – |
| CCOP(=S)(OCC)SCSCC | -0.132% | – |
| O=C(OC1CCCCC1)c1ccccc1C(=O)OC1CCCCC1 | 0.273% [at 95.7 µM] | – |
| NCC(CC(=O)O)c1ccc(Cl)cc1 (centres undefined) | 0.161% [at 46 µM] | – |
| CN1[C@@H]2CC[C@H]1CC(OC(=O)c1cc(Cl)cc(Cl)c1)C2 (some centres undefined) | 0.059% [at 46 µM] | – |
| Clc1cc(Cl)c(Cl)c(Cl)c1 | -0.253% | – |
